# SW480 rereplic: DNA re-replication induction in SW480 cells. Potency, µM (highest dose often 46.1 µM), for the others: at the top dose re-replication activation, most hits filed as activators. 1.8% of 340,000 active. SW480 DNA re-replication, Hoechst DNA content imaging, 48 h; further: % of control where 0% means no effect; nearly all actives have a fitted effect of over 55% in size
#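 DNA re-replication was detected as more nuclei of elevated Hoechst intensity after 48 hr exposure to compound (23 nL pinned per well of 250 cells).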
# ELG1 DNA repair: inhibitors of ELG1-dependent DNA repair in HEK293T cells; Potency, µM (highest dose often 46.1 µM), for the others: top-dose activity change, negative = inhibition, actives largely listed as inhibitors; 2.3% of 330,000 active; HEK293T ELG1-luciferase reporter, luminescence, 16 h; DNA damage induced by 5-fluorouridine; further: on the % scale 0 is the no-effect control and ±100 the full control effect; nearly all actives have a fitted effect of over 55% in size
#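 DMSO vehicle served as the neutral condition. Each well held 2,000 cells given 5-fluorouridine plus compound; after 16 hr at 37 °C/5% CO2, ONE-Glo was added and luciferase measured 30 min later.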
# RORgamma inh: inhibitors of mouse ROR gamma transcriptional activity; P51450; Potency, µM (highest dose often 53.6 µM), for the others: top-dose activity change, negative = inhibition, most hits filed as inhibitors; Drosophila S2 Gal4-RORgamma UAS-luciferase reporter, 20 h; AID 2551; 5.4% of 310,000 active; further: on the % scale 0 is the no-effect control and ±100 the full control effect; nearly all actives have a fitted effect of over 60% in size
# Target sequence (P51450 whole entry, looked up, the tested form may be a part): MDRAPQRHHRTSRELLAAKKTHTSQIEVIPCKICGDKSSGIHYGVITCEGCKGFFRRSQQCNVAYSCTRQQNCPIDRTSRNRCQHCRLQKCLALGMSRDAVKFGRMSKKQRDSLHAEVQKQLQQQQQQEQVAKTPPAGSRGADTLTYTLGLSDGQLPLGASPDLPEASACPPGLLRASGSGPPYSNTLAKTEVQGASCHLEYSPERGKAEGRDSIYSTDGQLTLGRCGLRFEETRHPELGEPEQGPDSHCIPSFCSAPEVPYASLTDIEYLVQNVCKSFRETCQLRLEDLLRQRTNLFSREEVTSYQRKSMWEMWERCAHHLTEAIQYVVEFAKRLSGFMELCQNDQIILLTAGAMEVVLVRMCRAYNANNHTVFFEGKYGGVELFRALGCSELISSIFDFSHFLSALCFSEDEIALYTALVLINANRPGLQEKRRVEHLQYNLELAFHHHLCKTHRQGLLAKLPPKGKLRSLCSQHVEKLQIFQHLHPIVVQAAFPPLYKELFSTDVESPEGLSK
#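 Read-out: Photinus luciferase luminescence; inhibitors lower reporter signal. Insect Schneider cells with Gal4-ROR gamma fusion under metallothionein promoter, UAS reporter; 700 uM final copper sulfate induction, 20 hr, ambient temperature.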
# Gal4-VP16 FLuc: inhibits Gal4-VP16 luciferase reporter, ROR gamma counter-screen; Drosophila S2 Gal4-VP16 UAS-luciferase, luminescence, 20 h; Potency, µM (doses to about 53.6 µM), for inactives: at the top dose activity, negative = inhibition, most hits filed as inhibitors; 3.5% of 310,000 active; AID 2546;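 further: Gal4-VP16 expression switched on by copper sulfate through the metallothionein promoter; on the % scale 0 is the no-effect control and ±100 the full control effect; nearly all actives have a fitted effect of over 50% in size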
# MCF10A rerep: DNA re-replication induction in MCF 10a cells; Potency, µM (highest dose often 46.1 µM), without a hit: top-dose activity, positive = re-replication, usual class: activators; MCF 10A DNA re-replication, Hoechst nuclear intensity, 48 h; 2.9% of 350,000 active; AID 624296; further: % of control where 0% means no effect; nearly all actives have a fitted effect of over 50% in size
# * hit, by the source's call; ? = inconclusive; . = not tested or not shown; [ ] = another dose, or the depositor's remark. Only some compounds are listed: those with a hit (about 10% of all), similar ones and a draw of the others. The call rests on the fitted dose curve; in most records, active means well fitted curve in the direction sought with a large enough effect; inconclusive means small, poorly fitted or top-dose-only effect, or another doubt; inactive means no such curve, though single readings can be large; an effect the other way counts as inactive or inconclusive. Potency means the concentration at half of the fitted maximal effect.
SMILES,SW480 rereplic,ELG1 DNA repair,RORgamma inh,Gal4-VP16 FLuc,MCF10A rerep
O=C(O)c1cccc(N/N=C/c2sc(N3CCOCC3)nc2-c2ccccc2)c1,?,?,15%,-3%,?
COc1ccc(N2CCc3c(C)nc4c(OC)cc(OC)cc4c32)cc1,14%,?,-30%,-14%,?
COc1cc(/C=C2\COC/C(=C\c3ccc(O)c(OC)c3)C2=O)ccc1O,7.3µM*,?,?,?,5.8µM*
COCCCn1c(=NC(=O)c2ccccc2)c(C#N)cc2c(=O)n3cccc(C)c3nc21,12%,?,27%,-14%,6.5µM*
COc1ccc2[nH]c3c(c2c1)CCN1C(=O)C(CC(=O)NCc2ccco2)C[C@H](C(=O)N2CCCCC2)[C@@]31C (stereo partly specified),18µM*,-8%,.,.,4%
CCCn1c(COc2ccccc2)nc2ccccc21,-1%,14%,13µM*,0%,?
Cc1ccc2[nH]c3c(N4CCN(Cc5ccccc5)CC4)ncnc3c2c1,?,?,?,3.5µM*,?
CC(=O)c1c(C)[nH]c(C(=O)OCC(=O)Nc2cc(S(=O)(=O)N3CCCC3)ccc2Cl)c1C,54%,16µM*,?,?,-63%
Cn1nc(C(=O)Nc2ccc(Br)cc2)cc1C(=O)Nc1ccc(Br)cc1,5%,-2%,1%,-3%,-2%
Oc1ccc(Cl)cc1N=Nc1ccccc1,3%,?,26%,25%,4%
CCOc1ccc(/C=N/NC(=O)c2nnn(-c3nonc3N)c2-c2ccc(OCC)cc2)cc1,1%,?,?,?,0%
COC(=O)C1=C(N)Oc2cc(C)n(CC3CCCO3)c(=O)c2C1c1ccccc1OC (stereo unspecified),0%,-1%,7%,-6%,0%
Cn1c(/C(C#N)=C(\O)c2ccc([N+](=O)[O-])s2)nc2ccccc21,-5%,2%,-35%,-2%,7%
COCCOC(=O)C1=C(C)NC(C)=C(C(=O)OC/C=C/c2ccccc2)C1c1cccc([N+](=O)[O-])c1 (stereo unspecified),30µM*,.,?,?,-2%
N#Cc1ccc(-c2cccnc2)nc1SCC(=O)Nc1sc2c(c1C#N)CCC2,8%,-6%,13µM*,?,11%
NC(=O)c1sc2nnc(-c3ccccc3)c(-c3ccccc3)c2c1N,-4%,?,-21%,5%,12%
Cc1ccc(Nc2ncnc3ccccc23)cc1,8%,?,4%,-11%,-18%
COCCCNC(=S)N/N=C/c1ccc(N(C)C)cc1Cl,29µM*,?,2.2µM*,13µM*,?
Oc1cccc(Nc2nc(N3CCOCC3)nc(N3CCOCC3)n2)c1,?,?,?,-5%,23µM*
CN1CCN(NC(=O)Nc2cccc(F)c2)CC1,-27%,4%,-17%,-5%,2%
COCCCNC(=S)N/N=C/c1ccccc1O,?,?,0.56µM*,3.5µM*,7%
COc1ccc(CNc2cc(-c3cccc(NS(C)(=O)=O)c3)ncn2)c(OC)c1,.,.,2%,-5%,.
O=C1Cc2cc([N+](=O)[O-])ccc2N1c1c(Cl)cccc1Cl,1%,-9%,4%,-9%,-9%
N#C/C(=C\c1ccc(F)cc1)C(=O)Nc1ccccn1,4.1µM*,2%,22%,-2%,5%
CCCc1cc(=O)oc2cc(C)cc(OCC(=O)Nc3cccnc3)c12,23µM*,-24%,-4%,-13%,12%
CC(C)(CC(=O)OCC(=O)Nc1ccccc1F)CC1=NS(=O)(=O)c2ccccc2N1,7%,9.2µM*,20%,-6%,2%
Cc1ccc2nc3c(c(N)c2c1)CCN3C,28%,-4%,-6%,-1%,23µM*

# Screening data: PubChem BioAssay, National Center for Advancing Translational Sciences (NCATS)
